Shown are actives, neighbours in structure and some others; about 2.8% of the full set was active somewhere.
DRD3 agonist = activates the human D3 dopamine receptor. P35462. 410,000 compounds, 0.58% hits. max activation, %. D3R DiscoveRx beta-arrestin cells, luminescence, 90 min; in the data active = max activation above about 30%; also: 0% is about no effect
Target sequence (P35462 whole entry, looked up): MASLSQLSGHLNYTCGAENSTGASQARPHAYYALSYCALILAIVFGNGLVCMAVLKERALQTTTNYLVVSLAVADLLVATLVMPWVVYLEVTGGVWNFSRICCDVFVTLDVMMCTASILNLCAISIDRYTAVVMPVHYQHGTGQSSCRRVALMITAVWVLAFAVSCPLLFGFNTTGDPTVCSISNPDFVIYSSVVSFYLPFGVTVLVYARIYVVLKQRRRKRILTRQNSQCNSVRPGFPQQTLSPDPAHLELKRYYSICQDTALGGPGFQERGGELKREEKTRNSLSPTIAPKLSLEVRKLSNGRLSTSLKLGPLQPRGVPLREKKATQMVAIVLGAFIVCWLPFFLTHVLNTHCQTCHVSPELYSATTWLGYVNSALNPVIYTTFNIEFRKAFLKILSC
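Cells at 1500/well, incubated overnight, then treated with pinned compounds (dopamine as control) for 90 min at 37 degrees C. DiscoveRx reagent added for 30 - 60 minutes at room temperature; luminescence read.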
D3 antag = antagonists of human D3 dopamine receptor; P35462; D3R cells, DiscoveRx beta-arrestin luminescence, antagonist mode; hits give low values; max response, negative = inhibition, %; 360,000 compounds, 2.5% hits; AID 652054; in the data active = max response below about -50%; inconclusive = no clear call, values can overlap the other calls; also: % is scaled to controls: 0 for no effect and ±100 for the full control effect
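Cells plated overnight at 1500 cells/well, then exposed to library compounds with dopamine controls for 90 minutes at 37 degrees C. DiscoveRx reagent added for 30–60 minutes at room temperature; luminescence read, quantitative HTS format.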
RGS4 inh = blocks human RGS4-accelerated GTP hydrolysis; Transcreener GDP fluorescence polarization, RGS4-accelerated GTP hydrolysis; AID 504845; P49798; Potency, µM (series often up to 114 µM), without a hit: top-dose activity change, negative = inhibition, actives largely listed as inhibitors; 390,000 compounds, 0.039% hits; active = well fitted inhibition curve with a large enough effect; inconclusive = small, poorly fitted or top-dose-only effect; inactive = no such curve, though single readings can be large or run the other way; also: potency is read from the fitted curve at half-maximal effect; % is scaled to controls: 0 for no effect and ±100 for the full control effect; nearly all actives have a fitted effect of over 75% in size
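MLSMR compounds (23 nl, pin-transferred) preincubated 10 min at room temperature with a 500nM (2x) first reagent, then RGS4 at 900nM (2x) plus Transcreener GDP mix added; fluorescence polarization (620/688 nm) read before and after 90 min at 30 °C.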
pAkt inh = Akt phosphorylation inhibition. Neuro2A IGF-stimulated pAkt S473 HTRF, 20 min; hits give low values. activity change, % for hits at 50 µM. 360,000 compounds, 0.32% hits; in the data active = activity change below about -80%; inconclusive = mostly about -51% to -80%; also: % is scaled to controls: 0 for no effect and ±100 for the full control effect
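Neuro2A cells (4,500/well, DMEM with 0.5% FBS) were treated with compound at a single 50 µM final concentration, stimulated with 6 nM IGF for 20 min at 37 °C, and lysed. Phospho-Akt Ser473 was read by HTRF as 665/615 ratio ×10^4.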
PI4K2A block = blocks human PI4K2A kinase activity. Q9BTU6. purified PI4K2A, ADP-Glo luminescence, 1 h; hits give low values. activity change, negative = inhibition, % at 76.9 µM. 420,000 compounds, 0.13% hits; in the data active = activity change below about -50%; inconclusive = mostly about -30% to -49%;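 also: -100% = wells without enzyme as full effect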
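In this quantitative HTS, ADP production by PI4K2A was quantified luminescently after 1 h at ambient temperature; 100 microM adenosine served as plate-quality control.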
LDHA block = LDHA (human) enzyme inhibition; 480,000 compounds, 0.15% hits; P00338; activity change, % (values are at about 110 or 230 µM); purified LDHA, NADH/diaphorase-resazurin fluorescence; hits give low values; in the data active = activity change below about -30%; inconclusive = mostly about -25% to -30%;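 also: plate controls were DMSO wells for no effect and wells without enzyme for full effect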
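Resorufin fluorescence (ex540/em590), read at 0 and 20 min after diaphorase/resazurin addition, reports the NADH left after a 5 min room-temperature reaction of 2 nM human LDH5 with 0.06 mM NADH and 0.2 mM pyruvate.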
Active calls of the source: *; i = inactive; ? = inconclusive; . = not tested or not shown; ! = not confirmed by another sample.

SMILES | DRD3 agonist | D3 antag | RGS4 inh | pAkt inh | PI4K2A block | LDHA block
C[C@H](CO)N1C[C@H](C)[C@H](CN(C)Cc2ccncc2)Oc2ncc(C#CC3CC3)cc2C1=O | 2 | -56* | . | i | 3 | 1
CC1CCCCN1CCNC(=O)c1cc(=O)[nH]c2ccccc12 (configuration not stated) | . | . | . | . | . | 13
COc1ccc(CCNC(=O)c2c(O)c3cc(OC)c(OC)cc3[nH]c2=O)cc1OC | -4 | -4 | . | i | -1 | 3
O=C(NNC(=O)c1ccc2nonc2c1)Nc1ccc(Cl)cc1 | -21 | -69* | 6% | i | 1 | -12
CCC(Sc1ccc2nnc(-c3ccc(F)cc3)n2n1)C(=O)OC (configuration not stated) | -18 | -75* | 11% | i | -2 | -6
Cc1cc(S(=O)(=O)Nc2ccc(C(=O)NCCCN3CCOCC3)cc2)ccc1F | -20 | -13 | -16% | i | -6 | 1
Fc1ccc(CNC(=S)NCc2ccc(Cl)c(Cl)c2)cc1 | . | . | . | . | . | 3
Cc1ccc(NC(=S)NNC(=O)Nc2ccccc2)cc1 | -18 | -52* | -45% | i | 0 | -3
FC(F)(F)c1ccnc(Sc2ccc(Cl)cc2)n1 | . | . | . | . | . | 16
COc1cc2c(cc1NC(=O)CSc1ccccc1)oc1ccccc12 | 4 | 10 | -46% | i | -5 | 5
O=C1C=C(c2cccc3c2Oc2ccccc2S3)C[C@@H](c2ccc(Cl)cc2)C1 | 7 | 16 | -4% | i | -1 | -3
COc1ccc(C)c(NC(=O)C2CC(=O)NC3=C2C(=O)CCC3)c1 (configuration not stated) | -5 | -9 | 3% | i | 4 | -9
COc1cc(/C=C2\S/C(=N/S(=O)(=O)c3ccccc3)NC2=O)c([N+](=O)[O-])cc1OC | -4 | -88* | -25% | i | -6 | -9
COc1ccccc1CNc1nc2ccccc2nc1NS(=O)(=O)c1ccc(Cl)cc1 | . | . | . | . | . | 3
COCCCNCCOc1ccc(C)cc1[N+](=O)[O-] | -18 | -84* | -7% | i | -3 | -12
CC(C(=O)N1CCNC1=O)N(C)Cc1ccc(Cl)cc1 (configuration not stated) | . | . | . | . | . | 2
CCOC(=O)C1CCN(CCC(=O)Nc2c(C(=O)OC)[nH]c3ccc(F)cc23)CC1 | . | . | . | . | . | -4
CC(C)(C)c1ccc(C(=O)O/N=C(\N)c2ccccn2)cc1 | 2 | 5 | 6% | i | ? | -3
O=c1c(O)c(-c2ccccc2)oc2cc(O)cc(O)c12 | -4 | -10 | -4% | i | -1 | 13
CCc1cccc(OCCCCNCCOC)c1 | -13 | -67* | -13% | i | 1 | -11
O=C(Nc1nc2c(s1)CCCC2)C1CCCN1C(=O)c1cccs1 (configuration not stated) | -5 | -53* | -4% | i | -3 | -5
O=C(O)c1cccc(NC2=C(Cl)C(=O)c3ccccc3C2=O)c1 | -29 | -90* | -44% | i | -27 | 9
Cc1cc(OCCN2CCC(Cc3ccccc3)CC2)ccc1[N+](=O)[O-] | -24 | -64* | -21% | i | -2 | -9
Clc1ccc(CN2CCN(c3ncccn3)CC2)cc1 | 36* | 14 | -11% | i | 1 | -10
COc1ccc(-c2nc(CS(=O)CC(=O)N3CCOCC3)c(C)o2)cc1 (configuration not stated) | . | . | . | . | . | -13
COc1cc(C(=O)OCCCc2cc3ccccc3c(=O)o2)cc(OC)c1OC | 18 | 4 | 10% | i | 5 | -3
OCCN1CCN(C2CCC(c3ccc(F)cc3)c3ccc(F)cc32)CC1 (configuration not stated) | -21 | -63* | -30% | i | -1 | 1
CCc1ccc(C(=O)/C=C2\Sc3ccccc3NC2=O)cc1 | -10 | -147* | ? | i | -5 | -4
CC(O)C(NS(=O)(=O)c1ccc(Cl)cc1)C(=O)OCC(=O)c1ccc2c(c1)NC(=O)CO2 (configuration not stated) | -5 | 4 | -27% | i | 4 | -10
